Screening data from PubChem BioAssay.
An excerpt weighted towards active compounds, which were near 12% of everything screened.
SARS PLpro yeast: blocks SARS-CoV papain-like protease in a yeast assay; S. cerevisiae expressing SARS-CoV PLpro, growth rescue; AID 485353; Potency, µM (doses to about 32.9 µM), for inactives: top-dose activity, positive = growth rescue, most hits filed as activators; 0.19% of 330,000 active; calls by dose curve; further: 0% is about no effect; nearly all actives have a fitted effect of over 55% in size
Sm TGR inh: inhibitors of Schistosoma mansoni thioredoxin glutathione reductase. Q962Y6. Potency, µM (top dose mostly 114 µM), for inactives: at the top dose activity change, negative = inhibition, actives largely listed as inhibitors. 3% of 360,000 active. purified TGR, DTNB reduction, TNB absorbance 405 nm; further: on the % scale 0 is the no-effect control and ±100 the full control effect; nearly all actives have a fitted effect of over 60% in size
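TGR 20 nM + NADPH 100 uM (dispensed conc.), cpd preinc 15 min RT; start with NADPH (500 uM addition) then DTNB (15 mM addition). Kinetic TNB absorbance, 405 nm filter. Four-parameter Hill fit across titration.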
Pf growth 96h: inhibits malaria parasite growth, 96 h; P. falciparum luciferase reporter growth, 96 h; 6.9% of 320,000 active; AID 504834; Potency, µM (doses to about 28.7 µM), for the others: top-dose activity change, negative = inhibition, most hits filed as inhibitors; further: on the % scale 0 is the no-effect control and ±100 the full control effect
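Cell-based qHTS: luciferase-tagged P. falciparum in erythrocytes (2% hematocrit, 0.05% parasitemia final) incubated with compounds for 96 hours, 37 C, 5% CO2; luciferase detection reagent then added and luminescence measured.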
Pf growth 48h: P. falciparum growth inhibition at 48 hours (one generation) | AID 504832 | 5.9% of 310,000 active | Potency, µM (top dose mostly 28.7 µM), for inactives: at the highest dose activity change, negative = inhibition, most hits filed as inhibitors | P. falciparum luciferase growth in erythrocytes, 48 h; further: on the % scale 0 is the no-effect control and ±100 the full control effect
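Parasite viability was followed by luminescence of a genomically integrated firefly luciferase. Cultures held 0.1% parasitemia at 2% hematocrit (final), incubated under 5% CO2 at 37 C.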
The depositor's hits bear a star; ? = inconclusive; · = no result given; [ ] = remark or other dose. Unless noted, the call rests on the fitted dose curve; in most records, active means well fitted curve in the direction sought with a large enough effect; inconclusive means small, poorly fitted or top-dose-only effect, or another doubt; inactive means no such curve, though single readings can be large; an effect the other way counts as inactive or inconclusive. Potency means the concentration at half of the fitted maximal effect.

SMILES	SARS PLpro yeast	Sm TGR inh	Pf growth 96h	Pf growth 48h
COc1ccccc1NNC(=O)c1cc(C(C)(C)C)nn1Cc1ccccc1	0%	-16%	?	?
COc1ccc(CN(C)S(=O)(=O)c2ccc3c(c2)OCCO3)cc1	-3%	1%	-6%	17%
CC1Cc2cc(S(=O)(=O)N3CCC(C(=O)Nc4ccccn4)CC3)ccc2N1C(=O)C1CCC1 (centres undefined)	-1%	3%	?	?
CN(C)CCNC(=O)/C=C/c1cn(-c2ccccc2)nc1-c1cc2ccccc2oc1=O	-1%	4%	8.3µM*	-16%
COC(=O)c1cc2occc2n1Cc1nc(-c2cccc(Br)c2)oc1C	·	-4%	·	·
Cc1onc(-c2c(Cl)cccc2Cl)c1C(=O)Nc1ccc2c(c1)OCCO2	1%	3%	76%	?
COc1cc(C(C(=O)NCC2CCCO2)N(C(=O)Cn2nnc3ccccc32)c2ccc(OC)c(OC)c2)ccc1O (centres undefined)	-1%	45µM*	1%	1%
O=C(NC(=S)NCC1CCCO1)c1ccccc1Br (centres undefined)	8%	-13%	118%	10%
CCNc1nc(NC(C)C)nc(NS(=O)(=O)c2ccc(C)cc2)n1	0%	9%	338%	0%
O=[N+]([O-])c1ccc(/C=N/n2cnc3ccccc32)s1	-64%	-20%	?	5.9µM*
CCOC(=O)c1ccccc1NC(=O)C1COc2ccccc2O1 (centres undefined)	-11%	0%	?	?
Cc1cc(S(=O)(=O)Nc2nc(CN3CCOCC3)nc3sc4c(c23)CCC4)cc(C)c1C	-3%	-19%	5%	-3%
CCOC(=O)c1c(C)[nH]c(C(=O)COC(=O)c2ccco2)c1C	-6%	·	·	·
Cc1cc(C)c(C)c(S(=O)(=O)NCc2ccc(C(=O)N3CCOCC3)cc2)c1C	3%	-1%	43%	8.3µM*
Cc1cc(C)c(C#N)c(SCC(=O)N2CCCCC2)n1	-4%	-2%	·	3%
COc1ccccc1CCN1C(=S)NC(C)(C)CC1(C)O (centres undefined)	9%	4%	9.3µM*	?
C/C=C(\C)C(=O)NCCN1C2=NC[C@H](C(C)C)N2C[C@@H]1Cc1ccc(OC)cc1	0%	0%	90%	48%
CCOCCCN(Cc1ccco1)C(=O)c1cc2c(=O)[nH]c3ccc(C)cc3c2s1	5%	40µM*	-11%	·
CCCCCCCCCCOC(=O)C[N+](C)(C)C/C=C(/C)Cl	-48%	0%	2.3µM*	?
CC1(C)Cc2cccc(OCC(=O)N3CCN(c4cccc(Cl)c4)CC3)c2O1	1%	2%	?	4.7µM*
COc1ccccc1N1CCN(C(c2ccccn2)c2nnnn2C2CCCCC2)CC1 (centres undefined)	-6%	2%	·	9.3µM*
c1ccc(-c2nnc(CN3CCCCC3)o2)cc1	-2%	17%	5%	33%
O=C(CNc1cccc(F)c1)Nc1cccc(S(=O)(=O)N2CCCCC2)c1	-1%	1%	34%	14%
Cc1ccc(-n2nc(-c3ccc(F)cc3)c3cnc4cc5c(cc4c32)OCO5)cc1C	·	2%	·	·
CCOC(=O)C1CCN(C(=O)Nc2ccc3nc(-c4ccco4)c(-c4ccco4)nc3c2)CC1	2%	0.71µM*	?	10µM*
SMILES	SARS PLpro yeast	Sm TGR inh	Pf growth 96h	Pf growth 48h
COc1cnc(-c2ccccc2)nc1Oc1ccc(C(C)(C)C)cc1	-17%	5%	?	?
COc1ccccc1Cn1cc(C(=O)c2ccc(C)cc2)c(=O)c2cc(C)ccc21	·	1%	·	·
Cc1cccc(C(=O)n2cnnc2N)c1	1%	2%	-49%	10µM*
Cc1ccc(-c2cc(-c3ccc4c(c3)OCO4)c(C#N)c(N)n2)o1	-7%	10µM*	·	?
CCOC(=O)c1noc2ncnc(N3CCN(c4cccc(Cl)c4)CC3)c12	·	-3%	·	·
COc1ccc(C2CC(O)(c3ccccc3)Oc3c(C)ccc(C)c32)cc1 (centres undefined)	-6%	14%	?	9.3µM*
CC1CCCC(NC(=O)C2CCN(S(=O)(=O)c3cnc[nH]3)CC2)C1C (centres undefined)	3%	1%	-25%	8%
O=C(Nc1ccccc1SCC1CSc2nc3ccccc3c(=O)n21)c1cccc(Cl)c1 (centres undefined)	-1%	0%	?	10µM*
O=C(COC(=O)/C=C/c1ccco1)NCc1ccc2c(c1)OCO2	-6%	35µM*	-3%	0%
COc1ccccc1N1C(=O)CC(Sc2nccc(C)n2)C1=O (centres undefined)	2%	?	2%	16%
Cc1[nH]ccc(=O)c1OCc1c(F)cccc1Cl	2%	4%	35%	12%
CC(=O)n1cc([C@H]2C=C(C(=O)Nc3ccccc3)O[C@@H](OCc3ccc(CO)cc3)C2)c2ccccc21	-1%	-16%	12µM*	8.3µM*
O=C(CSc1nc(-c2ccc(F)cc2)cc(C(F)(F)F)n1)NCc1ccco1	-11%	-4%	2.1µM*	-14%
CCN(c1ccc(NC(=O)CSCc2c(C)noc2C)cc1)C(C)C	0%	-4%	?	?
Cc1ccc(NC(=O)Cn2c(=O)n(-c3ccc(CC(=O)NCC4CCCO4)cc3)c(=O)c3ccccc32)cc1 (centres undefined)	·	0%	·	·
Cn1c2ccccc2c(=O)c2ccc(C#Cc3ccc(N)cc3)cc21	-29%	?	9.3µM*	-25%
Cc1ccsc1CNC12CC3CC(CC(C3)C1)C2	-2%	·	0.83µM*	-16%
CC(=O)N1c2ccc(S(=O)(=O)N3CCCC(C(=O)N4CCCCC4)C3)cc2CC1C (centres undefined)	4%	-13%	10µM*	?
O=C(NC1CCCCCC1)C1CCCN(c2ncccn2)C1 (centres undefined)	5%	23%	0%	?
CCOC(=O)N1CCC(Nc2c(NCCN3CCN(c4ccccc4F)CC3)c(=O)c2=O)CC1	-3%	-24%	?	·
CCN(CC)C(=O)c1sc(NC(=O)Cc2cccs2)c(C#N)c1C	-1%	-8%	-3%	-10%
CCc1cccc(NC(=O)Cn2c(=O)n(CCC(=O)NCc3ccccc3Cl)c(=O)c3sccc32)c1	·	4%	·	·
CC(C)CCN1CCN(Cc2coc3ccccc3c2=O)CC1CCO (centres undefined)	-1%	?	4.1µM*	3%
C=CCSc1nc2sc3c(c2c(=O)n1-c1ccc(C)cc1)CCN(C)C3	0%	-18%	1.5µM*	3.7µM*
CCCCCC(=O)Nc1nc(C)c(-c2csc(Nc3ccccc3OC)n2)s1	-2%	0%	2.9µM*	?
SMILES	SARS PLpro yeast	Sm TGR inh	Pf growth 96h	Pf growth 48h
O=C(NC(=S)NC1CCSC1=O)c1cccc([N+](=O)[O-])c1 (centres undefined)	-2%	-1%	?	33%
COc1ccccc1Nc1nc(-c2sc(N)nc2C)cs1	-7%	-15%	?	-22%
Cc1nc(-c2ccccc2)sc1-c1n[nH]c(=S)n1C	-4%	8%	?	32%
CC(=O)c1ccc(NC(=O)CSc2nnc(C3CC3)n2C2CC2)cc1	2%	·	·	·
O=c1[nH]c(=O)n(CCC2=CCCCC2)c(O)c1/C=N/Nc1cccc2ccccc12	-1%	20µM*	?	?
COc1ccc(N2CCN(Cc3cc(=O)oc4c3ccc3ccccc34)CC2)cc1	-4%	?	12µM*	-16%
CCCCOC(=O)c1ccc(NC(=O)c2ccc3c(c2)CCN3S(C)(=O)=O)cc1	·	0%	·	·
